Assay outcomes: PubChem, National Center for Advancing Translational Sciences (NCATS)
The list is not random: actives were taken first. Their share in the collection is about 12%.
L3MBTL1 block – qHTS Assay for the Inhibitors of L3MBTL1 | Lethal(3)malignant brain tumor-like protein 1 (Homo sapiens), Q9Y468 | AlphaScreen L3MBTL1–H3K9me1 peptide binding | Potency, µM (doses to about 57.1 µM), for inactives: top-dose activity, negative = inhibition, hits mostly inhibitors | hit rate 0.66% among 230,000; also: % is scaled to controls: 0 for no effect and ±100 for the full control effect; nearly all actives have a fitted effect of over 60% in size
Target sequence (Q9Y468 whole entry, looked up): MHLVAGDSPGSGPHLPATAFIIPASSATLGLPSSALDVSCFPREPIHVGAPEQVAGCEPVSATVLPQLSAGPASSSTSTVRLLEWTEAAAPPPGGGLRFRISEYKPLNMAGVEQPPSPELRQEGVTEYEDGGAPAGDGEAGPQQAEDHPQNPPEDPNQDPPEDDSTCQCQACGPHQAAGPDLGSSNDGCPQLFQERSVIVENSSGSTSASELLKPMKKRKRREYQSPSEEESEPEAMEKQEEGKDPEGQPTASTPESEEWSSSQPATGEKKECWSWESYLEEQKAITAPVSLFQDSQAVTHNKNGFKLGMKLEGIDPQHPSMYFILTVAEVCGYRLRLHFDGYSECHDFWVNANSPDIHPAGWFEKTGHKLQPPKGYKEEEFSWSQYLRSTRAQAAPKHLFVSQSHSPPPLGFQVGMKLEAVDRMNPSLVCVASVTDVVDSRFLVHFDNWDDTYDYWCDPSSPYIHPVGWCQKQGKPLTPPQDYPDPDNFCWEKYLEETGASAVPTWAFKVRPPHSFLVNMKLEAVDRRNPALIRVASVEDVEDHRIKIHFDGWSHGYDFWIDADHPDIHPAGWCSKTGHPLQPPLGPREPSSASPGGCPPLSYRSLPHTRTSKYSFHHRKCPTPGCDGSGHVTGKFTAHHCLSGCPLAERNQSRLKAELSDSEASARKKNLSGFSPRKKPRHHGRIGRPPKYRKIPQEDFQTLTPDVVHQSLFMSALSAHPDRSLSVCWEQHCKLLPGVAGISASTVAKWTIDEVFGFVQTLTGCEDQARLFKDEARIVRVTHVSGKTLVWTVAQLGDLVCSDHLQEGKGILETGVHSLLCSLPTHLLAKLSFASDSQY
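First, the protein-peptide complex forms for 30 min at room temperature (L3MBTL1 50 nM, biotinylated H3K9me1 peptide 75 nM). Next, compounds are pin-transferred and incubated 30 min. Finally, AlphaScreen beads are added and read after 30 min.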
JMJD2A Tudor inh – qHTS Assay for Inhibitors of JMJD2A-Tudor Domain; Lysine-specific demethylase 4A (Homo sapiens), O75164; AlphaScreen JMJD2A-Tudor / H3K4me3 peptide binding; Potency, µM (top dose mostly 114 µM), inactives show at the top dose activity change, negative = inhibition, usual class: inhibitors; hit rate 4.4% among 390,000; AID 504339, 2011; also: % is scaled to controls: 0 for no effect and ±100 for the full control effect; nearly all actives have a fitted effect of over 50% in size
Sfp inh – qHTS Assay for Inhibitors of Bacillus subtilis Sfp phosphopantetheinyl transferase (PPTase). Potency, µM, for inactives: largest response in the series, negative = inhibition, hits mostly inhibitors. hit rate 3.5% among 310,000. 4'-phosphopantetheinyl transferase ffp (Bacillus subtilis), Q9F4F7. Biochemical Sfp PPTase activity, qHTS;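 also: the enzyme is Sfp with the accession as filed and its product quenches rhodamine fluorescence; 0% = enzyme reaction without inhibitor and -100% = no enzyme wells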
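Compounds were incubated with enzyme (final 15 nM) for 15 min at room temperature before substrate addition started the reaction. Fluorescence at 525 nm excitation, 598 nm emission was recorded immediately and after 30 minutes.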
BAZ2B block – qHTS Assay for Inhibitors of BAZ2B; AlphaScreen BAZ2B-H3K14Ac peptide displacement; Potency, µM (highest dose often 114 µM), for the others: at the top dose activity change, negative = inhibition, most hits filed as inhibitors; hit rate 4.4% among 360,000; also: % is scaled to controls: 0 for no effect and ±100 for the full control effect; nearly all actives have a fitted effect of over 60% in size
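Inhibition is scored as reduced AlphaScreen emission. The BAZ2B/b-H3(5-23)K14Ac complex (50 nM each) in PBS pH 7.4, 0.01% Tween-20 meets compound (up to 110 uM) for 30 min at RT before bead addition.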
HP1b chromo inh – HTS for Inhibitors of HP1-beta Chromodomain Interactions with Methylated Histone Tails; Chromobox protein homolog 1 (Homo sapiens), P83916; hit rate 0.56% among 390,000; Potency, µM (series often up to 114 µM), without a hit: at the top dose activity change, negative = inhibition, usual class: inhibitors; AID 540317, 2011; AlphaScreen HP1-beta / biotin-H3K9me3 peptide binding; also: nearly all actives have a fitted effect of over 70% in size
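AlphaScreen: HP1-beta (50 nM) preformed 30 min with biotin-H3(1-18)K9me3 peptide (50 nM) in PBS pH 7.4, 0.01% Tween-20. Compound added for 30 min at RT, then streptavidin donor/nickel chelate acceptor beads (10 ug/mL) for 30 min.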
G9a block – qHTS Assay for Inhibitors of Histone Lysine Methyltransferase G9a. Histone-lysine N-methyltransferase EHMT2 (Homo sapiens), Q96KQ7. G9a H3K9 monomethylation, AlphaScreen, 2 h. Potency, µM (titrated, usually from 102 µM), for the others: at the highest dose activity, negative = inhibition, most hits filed as inhibitors. hit rate 8.8% among 350,000. AID 504332, 2011; also: % is scaled to controls: 0 for no effect and ±100 for the full control effect; nearly all actives have a fitted effect of over 75% in size
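Chemiluminescent proximity detection of H3K9 monomethylation, read after 10 min bead incubation in the dark. Reaction: 20 nM G9a, 500 nM biotin-H3K9 peptide, 20 uM SAM cofactor, 2 h, room temperature, following 15 min enzyme-compound preincubation.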
An asterisk follows results filed as active; ? = inconclusive; · = not tested or not shown; [ ] = another dose, or the depositor's remark. Calls follow the shape of the dose curve; as a rule, active = well fitted curve in the direction sought with a large enough effect; inconclusive = small, poorly fitted or top-dose-only effect, or another doubt; inactive = no such curve, though single readings can be large; an effect the other way counts as inactive or inconclusive. Potency is read from the fitted curve at half-maximal effect.

SMILES | L3MBTL1 block | JMJD2A Tudor inh | Sfp inh | BAZ2B block | HP1b chromo inh | G9a block
CC1=C(CC(=O)c2ccc(Cl)cc2)C(=O)c2ccccc2C1=O | ? | 31.6µM* | 44.7µM* | 31.6µM* | -52.7% | ?
CCCN(C(=O)CSc1n[nH]c(-c2ccc(OC)cc2)n1)c1c(N)n(Cc2ccccc2)c(=O)[nH]c1=O | -9.1% | -14.4% | · | 1.9% | 22.0% | 44.7µM*
O=C(O)c1cc(S(=O)(=O)O)cc(Nc2c3ccccc3nc3ccccc23)c1O | · | ? | ? | ? | ? | 17.8µM*
COc1ccc(OC)c(Nc2nc(NCCCN(C)C)nc(N)c2[N+](=O)[O-])c1 | -11.7% | 35.5µM* | -10.8% | 31.6µM* | -21.2% | 44.7µM*
O=C(N[C@@H](Cc1ccccc1)c1nc2ccccc2[nH]1)c1cc([N+](=O)[O-])ccc1Cl | 2.7% | -13.8% | 1.8% | -30.7% | 16.2% | 10µM*
CC(c1ccccc1)N1CCc2[nH]c(=S)[nH]c(=O)c2C1 (stereo unspecified) | · | -3.5% | ? | 0.9% | 53.0% | 39.8µM*
CCOC(=O)c1[nH]cnc1C(=O)Nc1ccc(Cl)cc1 | 6.4% | -8.2% | 10.1% | -15.2% | 33.7% | 2.7%
Cc1ccc(OCC(=O)Nc2ccc([N+](=O)[O-])cc2)cc1 | -2.4% | -8.3% | 8.0% | -2.6% | 32.6% | -2.6%
O=C(c1ccccc1)c1coc2c1C(=O)c1ccccc1C2=O | -15.7% | -19.2% | ? | 31.6µM* | ? | 44.7µM*
O=C(O)c1ccc(NC(=O)c2cn(-c3ccccc3)nc2-c2cccc(Cl)c2)cc1 | -2.1% | -21.9% | -5.3% | -5.7% | 3.5% | ·
O=C(CN1CCCCCC1)Nc1cccc(Br)c1 | 0.3% | -7.7% | 5.6% | -2.4% | 8.4% | -32.3%
O=S(=O)(Cc1ccccc1)N1CCN(c2nc(-c3cccs3)nc3ccccc23)CC1 | · | -14.3% | · | · | 43.9% | ·
Cn1c(=O)n(C)c2cc3[nH]cnc3cc21 | · | -4.1% | 1.3% | ? | 20.4% | -38.2%
CC1=CSC2=NC(=O)/C(=C\c3cccn3-c3ccccc3)C(=N)N12 | -10.1% | ? | 10µM* | -6.7% | 0.7% | 2.0%[59 µM]
Cc1nnc(NC(=O)C2CC(=O)N(C(C)c3ccccc3)C2)s1 (stereo unspecified) | · | -7.6% | 9.3% | -1.7% | 16.5% | 7.9%
Cc1ccccc1-c1ncnn1-c1sc2c(c1C#N)CCCCC2 | · | ? | · | -32.3% | -20.1% | ?
COc1ccccc1C(c1nnnn1CC1CCCO1)N1CCC(C(N)=O)CC1 (stereo unspecified) | 16.9% | -6.4% | 20.6% | 3.9% | 63.2% | -15.3%[59 µM]
CC(=O)Nc1ccc(NC(=S)NC(=O)c2cc3ccccc3o2)cc1 | 13.2% | -6.7%[57.1 µM] | 1.0% | -3.0% | 23.0% | 1.2%[59 µM]
O=c1c2ccccc2nnn1CSc1nnc(Nc2ccccc2)s1 | 4.0% | 1.0% | 14.9% | -4.3% | 24.2% | 44.7µM*
O=C1/C(=C/N(C(=O)c2ccco2)c2ccc(Br)cc2)Sc2ccccc21 | -9.2% | 56.2µM* | -3.8% | ? | ? | 44.7µM*
CCN(CC)c1ccc(N=Cc2cc(Br)ccc2O)cc1 | · | 39.8µM* | 63.1µM* | -31.6% | 0.0% | 14.1µM*
CN1CC2(Cc3cc([N+](=O)[O-])ccc31)C(=O)OC(C)(C)OC2=O | · | -18.4% | · | · | 7.0% | ·
Cc1nn(-c2ccccc2)c(C)c1C(=O)OCC(=O)Nc1ccc2c(c1)OCO2 | 0.1% | ? | 5.4% | -7.1% | -2.2% | 79.4µM*
CCOc1ccccc1-n1c(SCC(=O)N2CCOCC2)nnc1-c1ccccn1 | 4.6% | 0.3% | 10.3% | -33.5% | 23.0% | 14.0%[59 µM]
O=C(O)c1ccc(NC(=O)[C@H](Cc2ccc(O)cc2)NC(=O)c2ccccc2)cc1 | · | · | 14.7% | · | · | 14.8%[59 µM]
SMILES | L3MBTL1 block | JMJD2A Tudor inh | Sfp inh | BAZ2B block | HP1b chromo inh | G9a block
O=C(O)CCNc1cc(N2CCN(C(=O)c3ccco3)CC2)c2noc3c2c1C(=O)c1ccccc1-3 | · | 17.8µM* | -23.4% | 12.6µM* | ? | 10µM*
COc1ccccc1OCCN(C#N)c1nc(N(C)C)nc(N(C)C)n1 | · | 5.5% | 7.8% | 3.9% | 41.7% | 13.5%[59 µM]
Cc1ccc(C(C)C)c(OCC(=O)Nc2ccc(S(=O)(=O)Nc3onc(C)c3C)cc2)c1 | · | -27.8% | · | 56.2µM* | 0.4% | -15.3%[59 µM]
Cc1nc([N+](=O)[O-])c(C(=O)OCc2cccc(Br)c2)n1C | · | -16.4% | -1.0% | -17.1% | 33.4% | 50.1µM*
CCCN1CCC(=NNc2ccc(S(=O)(=O)N(CC)CC)cc2[N+](=O)[O-])CC1 | -1.7% | ? | 17.0% | ? | ? | 35.5µM*
O=C(CC1(O)C(=O)Nc2ccccc21)c1ccc(-n2cccc2)cc1 (stereo unspecified) | -8.8% | -18.3% | -2.2% | ? | -11.4% | ?
CCC1(C)NC(=O)N(CC(=O)Nc2sc3c(c2C(=O)OC)CCCCC3)C1=O (stereo unspecified) | 0.6% | ? | 5.6% | -26.4% | -23.7% | 50.1µM*
CC(=O)Oc1cccc(C(=O)Nc2ccccc2C(=O)N2CCCC2)c1 | · | -12.4% | 6.8% | -15.0% | 7.6% | 18.3%
COc1cc2c(cc1OC)CN(Cc1cc(=O)oc3cc(C)c(Cl)cc13)CC2 | -7.6% | -14.7% | -12.2% | -8.9% | 29.6% | 10µM*
Cc1cc2c(s1)c1cnn(Cc3ccc(C(F)(F)F)cc3)c(=O)c1n2C | · | -6.8% | · | · | · | ·
CCCn1nc(NC(=O)c2ccco2)c2cc3cc(C)ccc3nc21 | 32.8% | 9.7% | ? | 20.1% | 64.1% | 22.4µM*
CC(C)c1ccc(-n2cccc2/C=C2/C(=N)N3C=CSC3=NC2=O)cc1 | -0.7% | ? | -12.8% | ? | 5.9% | 7.3%
O=S(=O)(c1ccc(Br)cc1)N1CCN(c2nc(-c3ccccc3)nc3ccccc23)CC1 | · | -20.6% | · | · | 39.7% | ·
CCOc1cc(C(C(=O)NCC2CCCO2)N(C(=O)Cn2nnc3ccccc32)c2ccc(NC(C)=O)cc2)ccc1O (stereo unspecified) | · | 3.9% | 4.8% | -5.8% | 37.1% | 44.7µM*
C=CCn1c(SCC(=O)NNC(=S)Nc2ccccc2)nnc1-c1ccccc1 | 5.7% | 8.5% | 5.4% | 4.1% | 38.5% | -19.1%[59 µM]
Cc1ccc(S(=O)(=O)Nc2cc(S(=O)(=O)c3ccc(C)cc3)c(O)c3cccnc23)cc1 | · | -19.3% | -21.2% | · | · | ·
COc1ccc(C)cc1Nc1n[n+](C)c(-c2c3ccccc3cc3ccccc23)s1 | -16.9% | -19.7% | 12.0% | -16.7%[57.1 µM] | 48.4% | 44.7µM*
NC(=O)c1ccc[n+]([C@@H]2O[C@H](COP(=O)([O-])OP(=O)(O)OC[C@H]3O[C@@H](n4cnc5c(N)ncnc54)[C@@H](O)[C@@H]3O)[C@@H](O)[C@@H]2O)c1 | · | · | 7.5% | · | · | 9.4%[21.5 µM]
Cc1ccc(/C=C/C(=O)NCC2COc3ccccc3O2)o1 (stereo unspecified) | -3.1% | 56.2µM* | 6.31µM* | ? | ? | ?
